Test results: ChEMBL document CHEMBL2218924, “A broad activity screen in support of a chemogenomic map for kinase signalling research and drug discovery” (Biochem J, 2013)

Experiments:
[1] = biological target: Death-associated protein kinase 1 (Homo sapiens) (UniProt P53355); settings: at 10 µM
[2] = biological target: Death-associated protein kinase 2 (Homo sapiens) (UniProt Q9UIK4); settings: at 1 µM
[3] = biological target: Death-associated protein kinase 2 (Homo sapiens) (UniProt Q9UIK4); settings: at 10 µM
[4] = biological target: T1, Discoidin domain-containing receptor 2 (Homo sapiens) (UniProt Q16832); settings: at 1 µM
T1 sequence (whole entry): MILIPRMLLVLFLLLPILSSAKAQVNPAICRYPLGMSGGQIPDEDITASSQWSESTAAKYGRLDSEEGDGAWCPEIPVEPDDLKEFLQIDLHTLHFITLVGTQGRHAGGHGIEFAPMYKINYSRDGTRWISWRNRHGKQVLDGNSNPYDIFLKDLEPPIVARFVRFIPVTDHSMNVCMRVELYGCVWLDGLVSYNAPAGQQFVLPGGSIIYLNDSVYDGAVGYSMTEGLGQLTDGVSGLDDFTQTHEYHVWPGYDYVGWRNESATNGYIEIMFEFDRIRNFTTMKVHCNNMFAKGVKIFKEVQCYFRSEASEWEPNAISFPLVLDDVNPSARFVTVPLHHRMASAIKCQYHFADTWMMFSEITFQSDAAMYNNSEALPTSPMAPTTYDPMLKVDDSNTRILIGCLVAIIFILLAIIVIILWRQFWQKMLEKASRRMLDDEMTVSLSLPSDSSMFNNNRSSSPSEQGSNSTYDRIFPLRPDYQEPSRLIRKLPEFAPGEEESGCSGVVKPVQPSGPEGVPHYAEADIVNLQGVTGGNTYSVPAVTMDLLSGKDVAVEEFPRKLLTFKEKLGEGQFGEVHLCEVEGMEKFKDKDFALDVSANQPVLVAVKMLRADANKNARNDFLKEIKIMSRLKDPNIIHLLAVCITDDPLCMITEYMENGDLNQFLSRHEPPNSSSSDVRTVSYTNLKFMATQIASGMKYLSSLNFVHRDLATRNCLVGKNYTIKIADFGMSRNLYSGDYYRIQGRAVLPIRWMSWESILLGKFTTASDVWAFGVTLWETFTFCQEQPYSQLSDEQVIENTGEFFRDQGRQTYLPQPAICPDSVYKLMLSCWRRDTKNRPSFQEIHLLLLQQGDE

[5] = biological target: T1, Discoidin domain-containing receptor 2 (Homo sapiens); settings: at 10 µM
[6] = biological target: T2, Myotonin-protein kinase (Homo sapiens) (UniProt Q09013); settings: at 1 µM
T2 sequence (whole entry): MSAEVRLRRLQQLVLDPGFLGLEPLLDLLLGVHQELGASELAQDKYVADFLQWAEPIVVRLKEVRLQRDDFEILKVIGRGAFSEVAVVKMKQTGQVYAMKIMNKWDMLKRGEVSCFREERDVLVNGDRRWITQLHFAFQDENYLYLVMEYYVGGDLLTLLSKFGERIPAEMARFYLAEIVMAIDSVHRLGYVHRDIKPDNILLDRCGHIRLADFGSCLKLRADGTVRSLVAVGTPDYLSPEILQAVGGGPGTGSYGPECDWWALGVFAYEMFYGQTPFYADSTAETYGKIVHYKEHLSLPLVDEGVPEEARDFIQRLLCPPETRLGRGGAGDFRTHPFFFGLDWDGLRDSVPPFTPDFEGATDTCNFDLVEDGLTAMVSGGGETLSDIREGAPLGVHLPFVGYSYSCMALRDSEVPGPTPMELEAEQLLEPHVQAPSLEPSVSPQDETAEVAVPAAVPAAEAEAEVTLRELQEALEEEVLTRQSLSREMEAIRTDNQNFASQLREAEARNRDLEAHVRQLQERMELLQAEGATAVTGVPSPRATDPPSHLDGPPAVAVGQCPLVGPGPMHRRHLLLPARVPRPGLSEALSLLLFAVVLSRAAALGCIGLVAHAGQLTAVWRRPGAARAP

[7] = biological target: T2, Myotonin-protein kinase (Homo sapiens); settings: at 10 µM
[8] = biological target: T3, Serine/threonine-protein kinase 17A (Homo sapiens) (UniProt Q9UEE5); settings: at 1 µM
T3 sequence (whole entry): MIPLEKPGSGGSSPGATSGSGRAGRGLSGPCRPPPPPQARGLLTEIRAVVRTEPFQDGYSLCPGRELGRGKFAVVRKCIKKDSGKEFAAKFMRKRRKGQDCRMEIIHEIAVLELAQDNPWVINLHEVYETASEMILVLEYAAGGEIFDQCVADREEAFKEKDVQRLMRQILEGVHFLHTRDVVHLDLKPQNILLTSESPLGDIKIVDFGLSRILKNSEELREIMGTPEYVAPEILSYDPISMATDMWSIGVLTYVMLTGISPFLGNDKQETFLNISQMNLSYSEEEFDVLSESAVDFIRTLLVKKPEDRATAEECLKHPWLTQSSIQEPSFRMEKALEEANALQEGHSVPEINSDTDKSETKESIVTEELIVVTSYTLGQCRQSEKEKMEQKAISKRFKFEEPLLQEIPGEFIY

[9] = biological target: T4, Serine/threonine-protein kinase DCLK2 (Homo sapiens) (UniProt Q8N568); settings: at 10 µM
T4 sequence (whole entry): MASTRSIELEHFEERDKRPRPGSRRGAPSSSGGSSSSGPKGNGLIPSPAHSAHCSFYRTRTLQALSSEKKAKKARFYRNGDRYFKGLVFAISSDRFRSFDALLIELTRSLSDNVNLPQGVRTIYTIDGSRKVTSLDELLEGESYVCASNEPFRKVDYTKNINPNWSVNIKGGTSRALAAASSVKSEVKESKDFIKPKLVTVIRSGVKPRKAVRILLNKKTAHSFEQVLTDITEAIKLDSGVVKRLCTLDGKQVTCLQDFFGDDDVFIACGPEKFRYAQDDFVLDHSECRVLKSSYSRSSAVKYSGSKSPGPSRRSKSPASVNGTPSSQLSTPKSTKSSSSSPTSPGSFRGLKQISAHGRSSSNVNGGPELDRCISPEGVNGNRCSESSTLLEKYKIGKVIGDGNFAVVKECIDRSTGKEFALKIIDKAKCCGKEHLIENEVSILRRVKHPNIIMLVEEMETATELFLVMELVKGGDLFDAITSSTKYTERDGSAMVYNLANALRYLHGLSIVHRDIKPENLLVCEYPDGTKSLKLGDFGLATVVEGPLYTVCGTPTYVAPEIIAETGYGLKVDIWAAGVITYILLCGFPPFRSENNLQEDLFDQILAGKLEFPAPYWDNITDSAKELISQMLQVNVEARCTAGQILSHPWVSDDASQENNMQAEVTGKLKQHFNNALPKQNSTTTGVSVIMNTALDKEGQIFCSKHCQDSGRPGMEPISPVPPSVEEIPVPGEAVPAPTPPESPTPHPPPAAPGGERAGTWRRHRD

[10] = biological target: T4, Serine/threonine-protein kinase DCLK2 (Homo sapiens); settings: at 1 µM

Sequence of Death-associated protein kinase 2 (Homo sapiens) (Q9UIK4 whole entry, looked up, the tested form may be a part): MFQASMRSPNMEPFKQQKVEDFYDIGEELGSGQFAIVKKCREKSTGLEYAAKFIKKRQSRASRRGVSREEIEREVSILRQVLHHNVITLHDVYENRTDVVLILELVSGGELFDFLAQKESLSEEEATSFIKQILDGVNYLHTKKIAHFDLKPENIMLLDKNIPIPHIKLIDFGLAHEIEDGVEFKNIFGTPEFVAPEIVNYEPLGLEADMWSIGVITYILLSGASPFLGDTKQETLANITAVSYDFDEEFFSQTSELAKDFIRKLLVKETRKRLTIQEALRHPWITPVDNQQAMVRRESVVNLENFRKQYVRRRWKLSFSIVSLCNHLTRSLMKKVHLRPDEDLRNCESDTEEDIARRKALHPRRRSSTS
Sequence of Death-associated protein kinase 1 (Homo sapiens) (P53355 whole entry, looked up): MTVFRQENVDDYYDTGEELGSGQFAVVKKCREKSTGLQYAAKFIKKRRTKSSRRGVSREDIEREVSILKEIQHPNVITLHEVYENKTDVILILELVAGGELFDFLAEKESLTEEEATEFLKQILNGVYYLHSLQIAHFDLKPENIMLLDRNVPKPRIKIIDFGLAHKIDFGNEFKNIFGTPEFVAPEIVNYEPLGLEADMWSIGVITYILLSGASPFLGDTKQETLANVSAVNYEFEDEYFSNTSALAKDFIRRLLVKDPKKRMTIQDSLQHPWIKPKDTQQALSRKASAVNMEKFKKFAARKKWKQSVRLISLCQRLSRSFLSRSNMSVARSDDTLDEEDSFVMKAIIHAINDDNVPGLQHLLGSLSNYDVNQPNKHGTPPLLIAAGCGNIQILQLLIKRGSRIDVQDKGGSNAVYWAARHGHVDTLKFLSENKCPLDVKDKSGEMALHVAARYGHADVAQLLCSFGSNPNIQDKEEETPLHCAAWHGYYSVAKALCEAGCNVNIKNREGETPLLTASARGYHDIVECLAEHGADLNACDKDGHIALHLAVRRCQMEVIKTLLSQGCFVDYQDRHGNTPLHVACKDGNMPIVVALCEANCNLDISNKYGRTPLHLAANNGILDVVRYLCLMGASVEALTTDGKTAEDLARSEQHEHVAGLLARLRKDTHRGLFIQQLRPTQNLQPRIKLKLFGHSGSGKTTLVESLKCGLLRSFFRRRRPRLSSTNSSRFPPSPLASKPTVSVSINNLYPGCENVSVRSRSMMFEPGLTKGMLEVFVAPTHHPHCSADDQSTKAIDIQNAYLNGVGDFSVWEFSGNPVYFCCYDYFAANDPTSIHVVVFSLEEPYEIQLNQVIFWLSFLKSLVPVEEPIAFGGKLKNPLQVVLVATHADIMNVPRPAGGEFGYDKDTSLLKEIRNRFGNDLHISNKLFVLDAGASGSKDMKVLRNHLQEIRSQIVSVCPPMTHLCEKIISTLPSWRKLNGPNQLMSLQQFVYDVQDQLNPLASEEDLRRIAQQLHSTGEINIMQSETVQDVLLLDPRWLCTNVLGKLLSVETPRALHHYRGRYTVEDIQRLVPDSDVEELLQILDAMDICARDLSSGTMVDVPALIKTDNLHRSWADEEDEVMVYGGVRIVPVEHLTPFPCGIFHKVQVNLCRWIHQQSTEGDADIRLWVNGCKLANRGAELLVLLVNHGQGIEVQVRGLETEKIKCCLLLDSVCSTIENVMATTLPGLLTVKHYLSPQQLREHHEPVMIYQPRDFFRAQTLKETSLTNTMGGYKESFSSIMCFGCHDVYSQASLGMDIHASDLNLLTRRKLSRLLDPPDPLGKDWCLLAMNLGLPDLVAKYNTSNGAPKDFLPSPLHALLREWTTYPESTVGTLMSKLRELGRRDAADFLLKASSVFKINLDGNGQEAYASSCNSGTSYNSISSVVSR

SMILES	residual activity [1]	residual activity [2]	residual activity [3]	residual activity [4]	residual activity [5]	residual activity [6]	residual activity [7]	residual activity [8]	residual activity [9]	residual activity [10]
N#Cc1cnc2cnc(NCc3cccnc3)cc2c1Nc1ccc(F)c(Cl)c1	55%	14%	2%	80%	53%	100%	69%	30%		
N#CCCc1ccc2c(c1)-c1[nH]c3ccc([N+](=O)[O-])cc3c1CC(=O)N2								11%		
COc1cc2ncc(-c3ccccc3)nc2cc1OC	78%	83%			92%			124%	52%	
Cc1cccc(-c2[nH]c(C(C)(C)C)nc2-c2ccc3c(c2)OCO3)n1	77%				98%	145%	143%		99%	86%
COc1cc2ncnc(Nc3ccc(O)c(Br)c3)c2cc1OC	76%		77%	90%	55%	105%	116%	77%	96%	73%
O=C1Nc2ccc(Br)cc2/C1=C\c1cc2c([nH]1)CCCC2				110%		115%	130%	48%		
COc1ccc(C(=O)Nc2sc3c(c2C(N)=O)CCCC3)cc1OC	86%	90%	105%	101%	98%	113%	127%	125%	61%	86%
CO[C@@H]1[C@H](N(C)C(=O)c2ccccc2)C[C@H]2O[C@]1(C)n1c3ccccc3c3c4c(c5c6ccccc6n2c5c31)C(=O)NC4	72%	71%	54%	106%	69%		90%	16%	38%	75%
CC[n+]1c(/C=C/N(C)c2ccccc2)n(-c2ccccc2)c2ccc(-c3nc4ccccc4s3)cc21	51%	100%	99%	116%	88%	120%	121%	119%	102%	110%
NC(=O)c1ccc2[nH]c(-c3ccc(Oc4ccc(Cl)cc4)cc3)nc2c1	98%	101%	102%	98%	102%	107%	83%	58%	182%	111%
Cc1cc2ncc(-c3ccccc3)nc2cc1C	88%	99%		102%	90%	97%	135%	70%	67%	95%
COc1cccc(-c2cc(=O)c3ccccc3o2)c1N	90%	99%	99%	91%		122%	96%	101%	120%	107%
O=C(Nc1cccc(Nc2cc(Nc3cccc(C(F)(F)F)c3)ncn2)c1)C1CC1	100%	91%	91%	81%	94%	100%	106%	81%	109%	92%
Cc1ccc(S(=O)(=O)/C=C/C#N)cc1	87%	104%	105%	98%	100%	125%	100%	105%	99%	125%
Nc1cccc(-c2cc3c(Oc4cccc(O)c4)ncnc3[nH]2)c1	101%	102%	91%	23%	4%	98%	84%	82%	78%	104%
COc1ccc(CNc2nc(N(CCO)CCO)nc3c2ncn3C(C)C)cc1	88%	102%	104%	91%	96%	104%	73%	106%	80%	94%
Nc1nc(Nc2ccc(S(N)(=O)=O)cc2)nn1C(=S)Nc1c(F)cccc1F		84%	43%	74%	28%	122%	31%	1%	2%	13%
COc1cc2ncnc(Nc3ccc(Oc4ccccc4)cc3)c2cc1OC	106%	99%	118%	113%	103%	98%	139%	81%	252%	82%
CCC(=O)Nc1ccc2ncnc(Nc3cccc(Br)c3)c2c1	93%	98%	107%	92%	82%	112%	118%	95%	100%	79%
CC(=O)c1ccc(N2CCOCC2)cc1O	89%	100%		112%	97%	112%	130%		74%	75%
